Assay outcomes deposited in PubChem by several laboratories.
Compounds with a hit are over-represented: about 2.6% of the library has one in this group of screens.
CRFR2-BP ag: agonists of human CRF-binding protein/CRF-R2 receptor complex; HEK293 CRF-R2/CRF-BP, calcium dye fluorescence (FLIPR); percent of saturating CRF peptide response; actives 0.46% (n = 350,000); activation, % at 13.2 µM; AID 588473;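 active means activation of at least 50%, plus an integration ratio under a set limit after plate pattern correction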;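 further: plate controls were neutral control wells without compound for no effect and CRF at EC100 for full effect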
Myeloid diff MLP: myeloid differentiation induction | ER-HoxA9 myeloid progenitors, lysozyme-GFP differentiation, flow cytometry | calls only at 10 µM | actives 1% (n = 360,000) | AID 624256;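 active means normalized GFP-positive differentiation at or above the plate's own cutoff, the solvent-only control mean plus 3 SD; inconclusive means no clear call, values can overlap the other calls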;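 further: cells exposed to compound for four days before flow analysis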
CRFR2-BP antag: CRF-BP/CRF-R2 complex antagonism | HEK293 CRF-R2/CRF-BP, CRF-induced calcium fluorescence | actives 0.59% (n = 350,000) | AID 588475 | inhibition, % at 11.8 µM;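 active means inhibition of the ligand-induced calcium signal above about 50% at the single tested concentration, limit read from the data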
IDE cell activ: boosts human insulin-degrading enzyme activity in HEK cells. P14735. FAbeta-B cleavage, fluorescence polarization; 0% vehicle, 100% cell-free pure enzyme wells. activation, % at 5.96 µM. actives 0.073% (n = 340,000);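 active means activation above the mean of all tested compounds plus 3 SD, set per screening campaign, cut at about 17% in these data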
TPT1 inh: C. albicans TPT1 enzyme inhibition. actives 0.81% (n = 300,000). inhibition, % at 5 µM. recombinant caTPT1, FP RNA substrate dephosphorylation;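 active means inhibition above the mean of all tested compounds plus 3 SD, set per screening campaign, cut at about 24% in these data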;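 further: plate controls were DMSO alone for no effect and ferristatin control at 100 nM for full effect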
IDE inh: cellular human IDE inhibition; P14735; HEK cells, FAbetaB cleavage, fluorescence polarization; inhibition, % at 5.59 µM; actives 0.41% (n = 320,000);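 active means percent inhibition above the average of all tested compounds plus 3 SD, set per screening campaign, cut at about 16% in these data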;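 further: IDE supplied by intact live HEK cells; FP after avidin binding of uncleaved biotin substrate so inhibition keeps polarization high; 0% = DMSO wells and 100% = 60 µM reference IDE inhibitor Ii1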
TPT1 inh confirm: TPT1 (C. albicans) inhibition, confirmation. shares compounds with TPT1 inh. recombinant caTPT1, fluorescence polarization, RNase T1 coupled. inhibition, % at 5 µM. actives 74% (n = 2,400);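 active means inhibition above the primary screen limit, the mean inhibition of all tested compounds plus 3 SD, cut at about 25% in these data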
RNase T1 counter: blocks Aspergillus oryzae RNase T1, a TPT1 counter-screen; shares compounds with TPT1 inh; RNase T1 cleavage, fluorescence polarization, 1536-well; inhibition, % at 5 µM; actives 83% (n = 2,400); AID 2153;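 active means inhibition above the solvent-only control well mean plus 3 SD, limit set per screening run, cut at about 23% in these data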;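 further: plate controls were DMSO wells with enzyme for no effect and wells without RNase T1 for full effect; inhibitors block cleavage so intact labeled substrate keeps polarization high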
Target sequence (P00651 whole entry, looked up): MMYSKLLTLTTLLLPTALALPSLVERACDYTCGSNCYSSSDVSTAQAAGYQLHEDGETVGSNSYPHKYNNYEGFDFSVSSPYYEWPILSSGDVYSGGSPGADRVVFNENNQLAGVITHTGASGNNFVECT
* marks the source's active call; other numbers are inactive results; i = inactive; ? = inconclusive; . = no result shown; + = active, no number.

SMILES	CRFR2-BP ag	Myeloid diff MLP	CRFR2-BP antag	IDE cell activ	TPT1 inh	IDE inh	TPT1 inh confirm	RNase T1 counter
CCOC(=O)C1(CC2CCCCO2)CCN(C(=O)Nc2ccc(C(=O)OC)cc2)CC1 (stereo not given)	1	i	8	7	-1	10	.	.
COC1=C/C(=C/c2c(N)n3cc(C)sc3nc2=O)C=CC1=O	61*	i	-70	-19	81*	12	127*	128*
O=C(O)CC(C(=O)O)N1C(=O)/C(=C/c2ccc(-c3nc4ccccc4s3)o2)SC1=S (stereo not given)	15	i	53*	-14	91*	7	109*	114*
CN(C)S(=O)(=O)c1ccc(Cl)c(C(=O)Nc2cccc3ncccc23)c1	-1	i	-8	1	0	5	.	.
Cc1ccccc1N=Cc1cc2c(cc1O)OC(N)=C(C#N)C2c1ccccc1 (stereo not given)	14	i	-7	-5	53*	12	73*	82*
O=C(/C=C/c1ccc(-c2ccccc2[N+](=O)[O-])o1)c1ccc(Br)cc1	-2	i	-8	2	5	1	.	.
O=C(CC1Nc2ccccc2NC1=O)c1ccccc1 (stereo not given)	.	.	.	.	73*	10	62*	73*
COc1ccc(OC)c(NC(=O)Nc2cc(C(=O)O)ccc2C)c1	-4	i	26	5	-1	0	.	.
Nc1cc(C(=O)N2CCN(c3ccc([N+](=O)[O-])cc3)CC2)ccc1N1CC2CC(C1)c1cccc(=O)n1C2 (stereo not given)	-1	i	3	-6	1	-4	.	.
CCn1c(=O)c(C(=O)CN2c3ccccc3CC2C)c(N)n(Cc2ccccc2)c1=O (stereo not given)	4	i	-16	1	5	4	.	.
CCN(CC)CCCN1C(=O)c2oc3ccccc3c(=O)c2C1c1cccs1 (stereo not given)	.	.	.	.	2	13	.	.
Cc1nn(-c2ccccc2)c(C)c1/C=C/C(=O)OCC(=O)Nc1ccc(C(N)=O)cc1	-2	i	0	1	.	1	.	.
O=C1N=C(N2CCN(c3ccccc3)CC2)S/C1=C/c1cccs1	5	i	15	-1	-2	1	.	.
c1ccc(C2Oc3ccccc3C3CC(c4cccs4)=NN32)cc1 (stereo not given)	1	i	-8	2	49*	6	57*	69*
COCCN=C1N[C@@H](c2cccc(C(F)(F)F)c2)C(C(=O)OC)=C(C)N1Cc1ccccc1	0	i	-7	2	-5	7	.	.
N/C(=N\OC(=O)Oc1ccccc1)c1ccc([N+](=O)[O-])cc1	-1	i	43	-2	1	-6	.	.
O=C(Nc1cccc(C(=O)N2CCOCC2)c1)C1CCCC1	0	i	-2	1	.	.	.	.
Nc1c(/C=C2/C=CC(=O)C(O)=C2)c(=O)nc2sc(CC(=O)N3CCCCC3)nn12	14	?	-21	-26	2	15	.	.
CCOc1cc(/C=C2/C(=O)ON=C2C)cc(Br)c1O	8	i	-8	-3	40*	0	111*	122*
CC(C(=O)O)N1C(=O)/C(=C/c2cccn2C)SC1=S (stereo not given)	6	i	21	0	96*	-1	105*	118*
Cc1cccc(NC(=O)CN2C(=O)NC3(CCCC3)C2=O)n1	-1	i	8	2	-1	-5	.	.
COc1ccc(N/C=C2\CCc3ccccc3C2=O)cc1	8	i	-17	-5	51*	9	59*	71*
COC(=O)/C(C#N)=C/c1ccc(OC(=O)c2ccccn2)cc1	0	i	6	-3	27*	0	19	26*
Cc1cccc(/N=C/c2c(O)[nH]c3ccccc23)n1	0	i	-1	4	1	2	.	.
CC(=O)Nc1cc(-c2cccc(NS(C)(=O)=O)c2)cn2c(-c3cccc(C(F)(F)F)c3)cnc12	.	i	.	.	.	.	.	.
SMILES	CRFR2-BP ag	Myeloid diff MLP	CRFR2-BP antag	IDE cell activ	TPT1 inh	IDE inh	TPT1 inh confirm	RNase T1 counter
O=C(O)CC/C(=N\Nc1ccc([N+](=O)[O-])cc1S(=O)(=O)N1CCOCC1)c1cccs1	3	i	-1	0	29*	1	41*	52*
CN(C)c1ccc(/C=C(\Cl)c2nc3ccccc3s2)cc1	10	i	-36	0	73*	2	84*	91*
CC(=O)OC1CC2C(C)(C)C(=O)C=CC2(C)C2CCC3(C)C(c4ccoc4)OC(=O)C4OC43C12C (stereo not given)	.	i	.	.	.	.	.	.
COc1cc2c(cc1OC)-c1cc(OCCN3CCOCC3)nc(=O)n1CC2	-1	+	-6	1	25*	-1	32*	44*
CCC(C)Nc1nc(-c2c[nH]c3ccccc23)cs1 (stereo not given)	5	.	11	0	25*	4	23	33*
C[C@H](NC(=O)c1ccco1)C(=O)NNC(=O)COc1cccc(C(F)(F)F)c1	1	i	5	-2	.	1	.	.
COc1ccc(/C=C2\Oc3cc(OCC(=O)N4CCC[C@H]4CO)ccc3C2=O)c(OC)c1	12	i	-12	-5	65*	4	85*	93*
CCC1=[N+](CC(=O)c2ccc(C)cc2)CCn2cccc21	2	i	-3	0	61*	2	9	11
COc1cc(/C=C/C(=O)c2c(O)cc(C)oc2=O)cc(OC)c1O	4	i	13	-13	37*	13	8	17
COC(=O)c1ccc(-c2sc3nc(N4CCOCC4)c4c(c3c2N)CCCC4)o1	40	.	-110	.	58*	2	57*	68*
CCCCc1ccc(S(=O)(=O)NNC(=S)NCc2ccco2)cc1	0	i	-5	-4	-1	9	.	.
COc1ccc(-c2ccc3c(N)c(C(=O)c4cccc(OC)c4)sc3n2)cc1	1	i	0	-10	63*	13	63*	74*
CCC(C)c1ccc(NC(=S)Nc2ccc(OC)cc2)cc1 (stereo not given)	1	i	133*	1	-2	-3	.	.
CN(C)c1ccc(/C=C/c2nc3ccccc3c(=O)[nH]2)cc1	48	i	-84	-12	64*	13	74*	83*
Cc1ccc2c(CC(=O)NCCc3ccc(S(N)(=O)=O)cc3)coc2c1	-4	i	24	2	-3	-1	.	.
CCOc1ccc(C2CC(c3c(O)c4ccccc4oc3=O)=NN2c2ccccc2)cc1OC (stereo not given)	38	i	-27	4	69*	-4	80*	82*
CC(C)C(=O)N1CCN(c2ccccc2NC(=O)c2ccc(Br)o2)CC1	0	i	-3	2	.	1	.	.
COc1ccccc1CNS(=O)(=O)c1cc(C)ccc1OC	-2	i	4	3	0	-1	.	.
